Assay results reported in ChEMBL document CHEMBL1157539, “Thousands of chemical starting points for antimalarial lead identification” (Nature, 2010).

Tests used:
Type in all cases: functional
Plasmodium falciparum [1] = experiment: GSK_TCMDC: Inhibition of Plasmodium falciparum 3D7 in whole red blood cells, using parasite LDH activity as an index of growth. Test compounds present at 2uM
Plasmodium falciparum [2] = experiment: GSK_TCMDC: Inhibition of Plasmodium falciparum Dd2 in whole red blood cells, using parasite LDH activity as an index of growth. Test compounds present at 2uM
HepG2 = experiment: GSK_TCMDC: Percent inhibition of human HepG2 cell line. Test compounds present at 10uM.

SMILES | Inhibition (Plasmodium falciparum [1]) | Inhibition (Plasmodium falciparum [2]) | Inhibition (HepG2)
COc1c(O)cc2oc(-c3ccc(O)cc3)cc(=O)c2c1O [HISPIDULIN] | 96% | 0% | 6%
Cc1nnc(Sc2ncnc3scc(-c4ccc(F)cc4)c23)s1 | 99% | 50% | 13%
Cc1cc(-c2ccc(CNC3CCN(C)CC3)cc2)ccc1S(=O)(=O)NCc1ccccc1.O=C(O)C(F)(F)F | 100% | 97% | 52%
CCNc1cc(C(=O)N[C@@H](Cc2ccccc2)[C@H](O)CNC(C)(C)CC(C)(C)C)c(F)c(N2CCCCS2(=O)=O)c1 | 94% | 63% | 8%
CN1CCN(c2ccc(CNc3ccc4ncc(-c5cccc(OC(F)(F)F)c5)n4n3)cc2)CC1 | 89% | 78% | 25%
COc1ccc2nc(C)cc(Nc3ccc(Oc4ccc5ccccc5c4)c(Cl)c3)c2c1 | 100% | 99% | 40%
CN1CCCc2ccc(NC(=O)Nc3ccc(-c4ccccc4)cc3)cc2C1 | 97% | 47% | 23%
Cc1cc(Nc2cc(Cl)cc(Cl)c2)nc(N)n1 | 94% | 28% | 0%
CCCN1CCN(c2ccccc2NS(=O)(=O)c2ccc(C(=O)Nc3ccc(Cl)cc3)cc2)CC1.O=C(O)C(F)(F)F | 84% | 9% | 17%
CCCC(C)NC(=O)c1cnn(-c2ccc(C(C)(C)C)cc2)c1OCc1ccc(Br)cc1 (centres undefined) | 84% | 64% | 17%
O=C(Nc1ccc(N2CCCCC2)c(Cl)c1)c1ccco1 | 96% | 95% | 0%
Cc1ccc(NS(=O)(=O)c2cccs2)cc1-c1cccc(C(=O)Nc2ccc(F)cc2)c1 | 99% | 100% | 38%
Cc1c[nH]c2cc(/C=C/C(=O)NC3CCC(CCN4CCc5ccc(C#N)cc5CC4)CC3)ccc12.Cl (centres undefined) | 95% | 59% | 0%
O=C(NCCCCN1CCC(c2ccc3c(c2OCc2ccncc2)CCCC3)CC1)c1ccc(NC(=O)c2ccc(Cl)cc2)cc1 | 100% | 99% | 62%
O=C(Nc1cccc(OCc2ccccc2)c1)c1ccc(CN2CCC(Cc3ccccc3)CC2)cc1 | 100% | 27% | 41%
Cc1cccc2nc(-c3cccc(-c4cccc(NC(=O)NCc5cccc(F)c5)c4)c3)[nH]c12 | 98% | 32% | 11%
Cc1cc(-c2cc(-c3ccc(OCCN(C)C)cc3)[nH]c2-c2ccc3c(c2)CCC3=NO)ccn1 | 100% | 92% | 0%
COc1ccc(C)c(Nc2ccnc(Nc3cccc(-c4nc5ccccc5[nH]4)c3)n2)c1.Cl | 98% | 35% | 27%
CCN(c1ccc(F)cc1)S(=O)(=O)c1cc(Br)cc2c1N(C(=O)C1CC1)CC2 | 88% | 79% | 0%
CN1CCC(NCc2ccc(-c3cccc(-c4nc5ccccc5[nH]4)c3)cc2)CC1.O=C(O)C(F)(F)F | 100% | 96% | 50%
COc1ccc(Cc2cccc(C(C(=O)NCc3cc(Cl)cc(Cl)c3)N3CCN(C)CC3)c2)cc1.O=C(O)C(F)(F)F (centres undefined) | 100% | 24% | 8%
O=C(/C=C/c1ccccc1Cl)Nc1ccc(Br)c(OCCN2CCC(O)(c3ccccc3)CC2)c1.O=C(O)C(=O)O | 100% | 85% | 39%
CCOc1cc[nH]c(=O)n1 | 97% | 95% | 0%
O=C(NC1CCC(N2CCC(c3nc4ccccc4s3)CC2)CC1)c1cc2ccccc2[nH]1 (centres undefined) | 94% | 37% | 23%
CCN(CC)CCN(Cc1ccc(-c2ccc(C(F)(F)F)cc2)cc1)C(=O)Cn1c(SCc2ccc(F)cc2)cc(=O)c2ccccc21.O=C(O)C(O)C(O)C(=O)O | 100% | 70% | 50%
CCCCC(=O)Nc1ccc(Nc2nc(C)cc(N3CCCC3)n2)cc1 | 100% | 67% | 38%
Cc1ccc2nc(-c3ccc(C(=O)NC4CCN(Cc5ccccc5)CC4)cc3)[nH]c2c1C | 100% | 46% | 22%
Cn1cccc1C(=O)NCC(CCNc1cc(=O)c2ccccc2[nH]1)NCc1cc(Br)cc(Br)c1 (centres undefined) | 92% | 52% | 0%
